{
  "source": "PubChem BioAssay AID618",
  "about": "(Sanford-Burnham Center for Chemical Genomics, 2007)",
  "note": "Out of some 87,000 compounds screened, about 540 (0.62%) were called active. How the calls were made is not given here. The list comes from a sample in which actives are over-represented; it also holds similar structures and randomly drawn compounds. A call without a number means that no potency is given here. Potency and affinity values are given separately.",
  "data": [
    {"test": "inhibitors of MT1-MMP promoter transcription, cell-based, luciferase reporter, luminescence (AID 618);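 further: actives suppress MT1-MMP promoter-driven transcription so potencies describe inhibitors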", "conditions": "MT1-MMP promoter luciferase reporter cells", "values": [
      {"smiles": "CCN(CC)c1ccc2cc(C(=O)Nc3ccccn3)c(=O)oc2c1", "outcome": "inactive"},
      {"smiles": "NCc1ccc(-c2nc3ccccc3o2)cc1", "outcome": "inactive"},
      {"smiles": "Cc1cc(S(=O)(=O)N(Cc2ccc(F)cc2)CC2CCCO2)ccc1-n1cnnn1", "note": "(stereo unspecified)", "outcome": "inactive"},
      {"smiles": "COc1ccc(OCCSc2ncn[nH]2)cc1", "outcome": "inactive"},
      {"smiles": "CC(=O)Nc1c2c(nn1-c1ccc(C)cc1C)CSC2", "outcome": "inactive"},
      {"smiles": "CCOC(CNC(=O)c1ccc2nc(N3CCC(C)CC3)sc2c1)OCC", "outcome": "inactive"},
      {"smiles": "O=C(NC1CCCCC1)NC1(C(=O)N2CCN3CCCC3C2)CCCCC1", "note": "(stereo unspecified)", "outcome": "inactive"},
      {"smiles": "CC1=CC(C)(C)N(S(=O)(=O)c2ccc(C)cc2)c2cc(C)ccc21", "outcome": "active"},
      {"smiles": "Clc1ccc(-c2nnc(NC3=NCCCCC3)o2)cc1", "outcome": "active"},
      {"smiles": "COC(=O)c1ccc(CSc2nnc(SCc3ccc(C(=O)OC)o3)s2)o1", "outcome": "inactive"},
      {"smiles": "O=C(Cn1cnc2ccccc2c1=O)N1CCOCC1", "outcome": "inactive"},
      {"smiles": "CCOC(=O)c1[nH]c2c(c1C)C(=O)CC(c1ccc(F)cc1)C2", "note": "(stereo unspecified)", "outcome": "active"},
      {"smiles": "CCn1c(=O)n(CC(=O)NC2CCCC(C)C2C)c(=O)c2ccccc21", "note": "(stereo unspecified)", "outcome": "inactive"},
      {"smiles": "COc1cccc(NC(=O)C2C3C=CC4(O3)C2C(=O)N(C2CC2)C4C(=O)NC2CCCCC2C)c1", "note": "(stereo unspecified)", "outcome": "inactive"},
      {"smiles": "CCN(Cc1ccccc1)C(c1cc2cc(C)ccc2[nH]c1=O)c1nnnn1CCOC", "note": "(stereo unspecified)", "outcome": "inactive"},
      {"smiles": "Cc1cc(NC(=O)COC(=O)c2n[nH]c3ccccc23)no1", "outcome": "inactive"},
      {"smiles": "Brc1ccc(-c2nc(N/N=C/c3cccnc3)c3ccccc3n2)cc1", "outcome": "inactive"},
      {"smiles": "Cc1cc(N2CCC(C)CC2)n2ncc(-c3ccccc3)c2n1", "outcome": "inactive"},
      {"smiles": "COc1cc(C(=O)N2CCN(C(=O)Cc3ccccc3)CC2)cc(OC)c1OC", "outcome": "inactive"},
      {"smiles": "COc1cc(C(N)=O)ccc1OCc1ccccc1", "outcome": "inactive"},
      {"smiles": "Cc1cc(OCCCCCNCCO)cc(C)c1Cl", "outcome": "inactive"},
      {"smiles": "COc1cc(OC)cc(-c2nc3ccccc3s2)c1", "outcome": "inactive"},
      {"smiles": "Cc1ccc(CC2CC(=O)N(c3cc(C)on3)C2=O)cc1", "note": "(stereo unspecified)", "outcome": "inactive"},
      {"smiles": "Cc1nn2cc(-c3ccc(Cl)cc3)nc2s1", "outcome": "active"},
      {"smiles": "Cc1cccc(NCc2ccccc2O)n1", "outcome": "inactive"},
      {"smiles": "CCC(=O)Nc1ccc(NC(=O)c2cccc(OC)c2)nc1", "outcome": "inactive"},
      {"smiles": "CN(C)CC(C(=O)c1ccccc1)c1ccccc1", "note": "(stereo unspecified)", "outcome": "active"},
      {"smiles": "O=C(CN1C(=O)C2C3C=CC(C3)C2C1=O)Nc1nc2ccccc2[nH]1", "note": "(stereo unspecified)", "outcome": "inactive"},
      {"smiles": "CSCC[C@H](NC(=O)CCn1nnc2ccccc2c1=O)C(=O)O", "outcome": "inactive"},
      {"smiles": "Cc1cccc(OCC(=O)Nc2cccc(O)c2)c1", "outcome": "inactive"},
      {"smiles": "O=C(NCc1cccnc1)C1CCN(S(=O)(=O)N2CCC3(CC2)OCCO3)CC1", "outcome": "inactive"},
      {"smiles": "c1ccc(Cn2c(-c3cncs3)nc3ccccc32)cc1", "outcome": "inactive"},
      {"smiles": "O=C(CCC1CCCC1)Nc1ccc(OCC(=O)N2CCOCC2)cc1", "outcome": "inactive"},
      {"smiles": "COc1ccc(-c2nnn(CCC(=O)O)n2)cc1", "outcome": "inactive"},
      {"smiles": "Cc1ccc(-n2c(SCC(=O)NCc3ccco3)nnc2-c2cccnc2)c(C)c1", "outcome": "inactive"},
      {"smiles": "Cc1cccc(NC(=O)CSCc2c(C)noc2C)c1C", "outcome": "inactive"},
      {"smiles": "COc1ccc(NC(=O)c2cc(OC)c(OC)c(OC)c2)cn1", "outcome": "inactive"},
      {"smiles": "COc1ccc(C2C(C(C)=O)=C(O)C(=O)N2CCO)c(OC)c1", "note": "(stereo unspecified)", "outcome": "inactive"},
      {"smiles": "COc1ccccc1Nc1nc(NCCO)c2ccccc2n1", "outcome": "inactive"},
      {"smiles": "Cc1cc(NC(=O)c2cc(Cl)ccc2Cl)no1", "outcome": "inactive"},
      {"smiles": "Cc1ccc(Cc2nc(-c3ccccn3)no2)cc1", "outcome": "inactive"},
      {"smiles": "CC(Cc1ccccc1)NC(=O)C1CCCNC1=O", "note": "(stereo unspecified)", "outcome": "inactive"},
      {"smiles": "COC(=O)[C@@H]1C[C@@H]2CC[C@@H](O)C[C@@H]2N1Cc1ccc(-c2ccccc2)cc1", "outcome": "inactive"},
      {"smiles": "COCCOC(=O)c1[nH]c2c(c1C)C(=O)CC(c1cc(OC)ccc1OC)C2", "note": "(stereo unspecified)", "outcome": "inactive"},
      {"smiles": "O=C(CCN1C(=O)C2C3C=CC(C3)C2C1=O)N1CCN(c2ccccc2Cl)CC1", "note": "(stereo unspecified)", "outcome": "inactive"},
      {"smiles": "O=C(NC1CCN(Cc2ccccc2)CC1)C1CCN(S(=O)(=O)c2cccc3cccnc23)CC1", "outcome": "inactive"},
      {"smiles": "CCc1ccc2oc(-c3cccc(NC(=O)c4cccnc4)c3)nc2c1", "outcome": "inactive"},
      {"smiles": "Cc1nn(-c2ccccc2)c2c1C1(C(=O)N(C(C)C)c3ccccc31)C(C#N)=C(N)O2", "note": "(stereo unspecified)", "outcome": "inactive"},
      {"smiles": "Oc1c(C(Nc2nc3ccccc3s2)c2ccco2)ccc2cccnc12", "note": "(stereo unspecified)", "outcome": "inactive"},
      {"smiles": "COc1cc(OC)cc(C(=O)Nn2c(C)nc3ccccc3c2=O)c1", "outcome": "inactive"},
      {"smiles": "CC(=O)c1ccc(N=Cc2c(O)n(-c3cc(Cl)ccc3N3CCOCC3)c(=O)c3ccccc23)cc1", "outcome": "inactive"},
      {"smiles": "CCN(CC)c1ccc(NC(=O)c2cnc3ccccn3c2=O)c(C)c1", "outcome": "inactive"},
      {"smiles": "O=C(c1cc(-c2ccc(Cl)cc2)on1)N1CCOCC1", "outcome": "inactive"},
      {"smiles": "CC(C)OCCCNc1ncnc2c1cnn2-c1ccccc1", "outcome": "active"},
      {"smiles": "Cc1nc(NC2=NCN(CCN3CCOCC3)CN2)nc2c(C)cccc12", "outcome": "inactive"},
      {"smiles": "Cc1csc(NC(=O)c2cc3c(s2)CCC3)n1", "outcome": "active"},
      {"smiles": "c1ccc(SCc2nc(-c3ccccn3)no2)cc1", "outcome": "inactive"},
      {"smiles": "COC(=O)c1ccc(S(=O)(=O)c2ccccc2)c(N)c1", "outcome": "inactive"},
      {"smiles": "Cc1cc(NC(=O)c2ccc(Cl)cc2)no1", "outcome": "inactive"},
      {"smiles": "Cc1ccc(C(=O)Nc2sc3c(c2C#N)CCCCC3)cc1C", "outcome": "inactive"},
      {"smiles": "COCCCNC(=O)c1cccc(C(=O)NCCCOC)c1", "outcome": "inactive"},
      {"smiles": "CC(C)OC(=O)CSc1nnc(-c2cccnc2)n1Cc1ccccc1", "outcome": "inactive"},
      {"smiles": "Clc1ccc(-c2nnc(-c3ccccc3)o2)c(Cl)c1", "outcome": "inactive"},
      {"smiles": "Nc1cccc(-c2nc3ccccc3[nH]2)c1", "outcome": "inactive"},
      {"smiles": "COc1ccccc1N1CCN(C(=O)C2c3ccccc3Oc3ccccc32)CC1", "outcome": "active"},
      {"smiles": "COc1ccccc1C(=O)N1CCN(c2cccc(C(F)(F)F)c2)CC1", "outcome": "active"},
      {"smiles": "CC1CN/C(=C\\C(=O)c2ccccc2)C(=O)N1", "note": "(stereo unspecified)", "outcome": "inactive"},
      {"smiles": "O=C(O)c1cccc(NC(=O)c2cccc(S(=O)(=O)N3CCCCC3)c2)c1", "outcome": "inactive"},
      {"smiles": "Cc1nnc(NC(=O)c2sc3ccccc3c2Cl)s1", "outcome": "active"},
      {"smiles": "COc1ccc(OC)c(Nc2nc(N)nc(-c3cc4ccccc4o3)n2)c1", "outcome": "inactive"},
      {"smiles": "CCn1c(C)nc2cc(-c3nc4n(n3)Cc3ccccc3-4)ccc21", "outcome": "active"},
      {"smiles": "CCc1ccc2oc(-c3cc(N)ccc3Cl)nc2c1", "outcome": "inactive"},
      {"smiles": "CC1CCN(S(=O)(=O)c2ccc3c(c2)C(=NO)c2cc(S(=O)(=O)N4CCC(C)CC4)ccc2-3)CC1", "outcome": "inactive"},
      {"smiles": "COc1ccc(OC)c(NC(=O)Cc2coc3cc(C)cc(C)c23)c1", "outcome": "inactive"},
      {"smiles": "COCC(C)n1c(C)cc(C(=O)COC(=O)c2n[nH]c3ccccc23)c1C", "note": "(stereo unspecified)", "outcome": "inactive"},
      {"smiles": "Cc1ccc(C(=O)/C=C/Nc2cccc(O)c2)cc1", "outcome": "active"}
    ]}
  ]
}
